Measurements from PubChem BioAssay.
Active and inactive are the calls of the source. Unless noted, no rule for the calls is given here.

How the values were obtained:
[1] = resazurin metabolic signal in HepG2 cells – cell-based, resazurin fluorescence, 24 h, PK04 Diversity Set, profiling panel (AID 1172); details: HepG2 viability, higher = more signal; also: test concentration not given here
[2] = budding yeast growth changes without added modifier – OD600, strain BY4716, 24 h, basal condition, primary screen (AID 1173); details: S. cerevisiae BY4716 growth, OD600, 24 h; higher = more signal, called active from +8 up or from −8 down
[3] = viability profiling in MM1S myeloma cells – cell-based, resazurin fluorescence, basal, 24 h, PK04 Diversity Set, profiling panel (AID 1174); details: higher = more signal, called active from +8 up or from −8 down;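 also: MM1S multiple myeloma cell line; test concentration not given here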
[4] = biological target: Dihydroorotate dehydrogenase (quinone), mitochondrial (Plasmodium falciparum (isolate 3D7)) (UniProt Q08210); experiment: inhibition of P. falciparum DHODH – biochemical, C-terminal His tag, absorbance 600 nm, primary screen (AID 1175); details: PfDHODH enzyme, DCIP absorbance 600 nm; higher = more signal, called active from +8 up or from −8 down;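 also: recombinant parasite enzyme with a five histidine tag at its C terminus; test concentration not given here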
[5] = inhibition of PAO1 biofilm formation – strain PAO1, LB-PBS medium, absorbance 600 nm, primary screen (AID 1176); also: test concentration not given here; details: P. aeruginosa PAO1 growth/biofilm, A600, 12 h; higher = more signal
[6] = growth modulation of vineyard yeast isolate – strain RM11-1a, OD600, basal, 24 h, primary screen (AID 1177);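 also: cultures grown under basal conditions with no added stressor; test concentration not given here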; details: S. cerevisiae RM11-1a growth, OD600, 24 h; higher = more signal, called active from +8 up or from −8 down
[7] = growth of efflux-deficient E. coli DRC39 – strain DRC39, OD650, 24 h, E. coli filamentation inducers, primary screen (AID 1178);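 also: growth measured as culture turbidity by optical density at 650 nm; test concentration not given here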; details: E. coli DRC39 acrAB, higher = more signal, called active from +8 up or from −8 down
[8] = growth of efflux-deficient E. coli DRC39 – strain DRC39, OD650, 48 h, E. coli filamentation inducers, primary screen (AID 1179);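 also: screen aims at cell division blockers that make cells filament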; details: E. coli DRC39 delta-acrAB growth, higher = more signal, called active from +8 up or from −8 down
[9] = viability profiling in RPMI8226 myeloma cells – cell-based, resazurin fluorescence, basal, 24 h, PK04 Diversity Set, profiling panel (AID 1180); details: higher = more signal;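 also: RPMI8826 multiple myeloma cell line at 5000 cells per well; test concentration not given here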
[10] = biological target: E3 ubiquitin-protein ligase XIAP (Homo sapiens) (UniProt P98170); experiment: small molecules binding XIAP protein – biophysical, small-molecule microarray, fluorescence 635 nm, primary screen (AID 1181); details: higher = more signal;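 also: score merges 667 nm emission and signal to noise over triplicate slides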
Chain of E3 ubiquitin-protein ligase XIAP (Homo sapiens) (P98170 whole entry, looked up): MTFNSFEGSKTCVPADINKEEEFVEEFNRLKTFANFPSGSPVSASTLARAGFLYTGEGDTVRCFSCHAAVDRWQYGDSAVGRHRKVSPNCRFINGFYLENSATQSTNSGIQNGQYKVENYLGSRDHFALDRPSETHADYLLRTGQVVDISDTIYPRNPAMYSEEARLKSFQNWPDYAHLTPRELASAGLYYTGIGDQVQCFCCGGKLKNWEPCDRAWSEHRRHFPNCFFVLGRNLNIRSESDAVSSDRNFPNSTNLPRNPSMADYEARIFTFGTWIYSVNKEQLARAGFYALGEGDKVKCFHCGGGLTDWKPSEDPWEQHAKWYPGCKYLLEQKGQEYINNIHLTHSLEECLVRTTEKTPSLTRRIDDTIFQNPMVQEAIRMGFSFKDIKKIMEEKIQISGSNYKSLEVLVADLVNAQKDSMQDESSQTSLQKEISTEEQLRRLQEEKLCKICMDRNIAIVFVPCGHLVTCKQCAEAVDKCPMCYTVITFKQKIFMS

Chain of Dihydroorotate dehydrogenase (quinone), mitochondrial (Plasmodium falciparum (isolate 3D7)) (Q08210 whole entry, looked up): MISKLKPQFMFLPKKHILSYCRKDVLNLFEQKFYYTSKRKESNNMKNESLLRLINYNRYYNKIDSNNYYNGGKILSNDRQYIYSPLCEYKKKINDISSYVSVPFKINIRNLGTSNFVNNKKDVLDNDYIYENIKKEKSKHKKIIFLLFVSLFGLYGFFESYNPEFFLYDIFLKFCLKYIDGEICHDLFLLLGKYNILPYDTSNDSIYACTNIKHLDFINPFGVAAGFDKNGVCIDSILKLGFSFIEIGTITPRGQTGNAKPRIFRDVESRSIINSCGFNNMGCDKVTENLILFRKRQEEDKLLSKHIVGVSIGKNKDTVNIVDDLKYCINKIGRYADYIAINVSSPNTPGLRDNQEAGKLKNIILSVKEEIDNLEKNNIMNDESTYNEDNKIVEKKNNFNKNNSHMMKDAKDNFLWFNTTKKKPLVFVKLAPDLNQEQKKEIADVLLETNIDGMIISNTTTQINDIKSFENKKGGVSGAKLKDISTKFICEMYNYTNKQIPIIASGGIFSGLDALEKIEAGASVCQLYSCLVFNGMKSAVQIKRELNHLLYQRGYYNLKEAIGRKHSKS

| Compound | z-score [1] | z-score [2] | z-score [3] | composite z-score [4] | z-score [5] | z-score [6] | z-score [7] | z-score [8] | z-score [9] | composite z-score [10] |
| --- | --- | --- | --- | --- | --- | --- | --- | --- | --- | --- |
| COCCOC(=O)N1C(=O)[C@@]2(c3ccccc31)[C@H](c1ccccc1OCCO)N1[C@H](c3ccccc3)[C@H](c3ccccc3)OC(=O)[C@H]1[C@@H]2C(=O)N1CCN(c2ncccn2)CC1 | -0.0332 | 2.64 (inactive) | -1.39 (inactive) | -0.539 (inactive) | 3.61 (inactive) | 3.08 (inactive) | -0.233 (inactive) | 0.176 (inactive) | -0.862 | -0.16 |
| O=C1C2C=CC(C(O)c3cc(C(F)(F)F)cc(C(F)(F)F)c3)N(n3cnnc3)C2C(=O)N1Cc1ccccc1 (stereo not given) | -0.064 | -1.01 (inactive) | -0.497 (inactive) | 0.861 (inactive) | 0.933 (inactive) | 1.09 (inactive) | 0.375 (inactive) | 0.589 (inactive) | -0.394 | 0.0945 |
| COCC(=C=CC[C@@H](O)c1cccc(OCCO)c1)C[C@@H](O)c1ccccn1 | 0.353 | -0.449 (inactive) | 0.423 (inactive) | -1.61 (inactive) | -0.353 (inactive) | 0.0156 (inactive) | 0.947 (inactive) | 0.604 (inactive) | 0.973 | 0.0471 |
| CCCC[C@@H]1C[C@H]1[C@@H](NC(=O)c1ccco1)c1ccc(-c2ccccc2)cc1 | -0.9 | 1.22 (inactive) | -1.52 (inactive) | -3.3 (inactive) | 2.16 (inactive) | 0.505 (inactive) | -1.05 (inactive) | -1.2 (inactive) | -1.29 | 0.773 |
| CC(C)C(=C=CC[C@H](O)c1ccc(OCCO)cc1)CCO | 0.933 | -1.87 (inactive) | -0.69 (inactive) | -0.324 (inactive) | 0.825 (inactive) | -0.269 (inactive) | -0.732 (inactive) | -0.794 (inactive) | -0.0148 | 0.223 |
| Cc1ccccc1C(O)C1C=CC2C(=O)N(c3ccccc3)C(=O)C2N1Nc1ccc(C(C)C)cc1 (stereo not given) | -1.7 | -0.945 (inactive) | -1.31 (inactive) | 1.82 (inactive) | 0.807 (inactive) | 1.93 (inactive) | -0.765 (inactive) | -1.14 (inactive) | -1.06 | 1.24 |
| COC(=O)[C@@]1(Cc2ccc(F)cc2)[C@H]2c3cc(C(=O)N(C)C)n(Cc4cc(F)c(F)c(F)c4)c3C[C@H]2CN1C(=O)c1ccccc1 | -2.13 | 1.56 (inactive) | -1.97 (inactive) | 0.349 (inactive) | 0.15 (inactive) | 1.16 (inactive) | -0.194 (inactive) | 0.38 (inactive) | -3.47 | 0.157 |
| CCOC(=O)[C@H]1C/C=C/C[C@H](C(=O)OCC)C(=O)O[C@H]2[C@@H](OC)O[C@H](CO)[C@@H](OC(=O)c3c(OC)cccc3OC)[C@@H]2OC1=O | -3.51 | -0.964 (inactive) | -3.73 (inactive) | -0.232 (inactive) | 0.498 (inactive) | 0.996 (inactive) | 0.0332 (inactive) | 0.328 (inactive) | -3.51 | -0.102 |
| CC(=O)NCCCC[C@@H]1NC(=O)[C@@H]2C[C@H](C(=O)NCCCCCNC(=O)CS)[C@H](c3cccc(OCCO)c3)N2C1=O | 0.77 | -0.719 (inactive) | 1.37 (inactive) | -29.3 (active) | 0.879 (inactive) | -0.86 (inactive) | 0.295 (inactive) | -0.171 (inactive) | 0.739 | -0.13 |
| C#C[C@H](O[Si](C#Cc1ccc(Oc2ccccc2)cc1)(C(C)C)C(C)C)c1ccccc1 | -1.03 | -12.7 (active) | -0.675 (inactive) | -0.289 (inactive) | 0.702 (inactive) | 0.619 (inactive) | -0.363 (inactive) | -0.172 (inactive) | -1.73 | -0.132 |
| COc1ccccc1CN1C(=O)c2ccccc2[C@@H](C(=O)NC2CC2)[C@@H]1c1ccc(CO)cc1 | 0.103 | -0.561 (inactive) | 0.84 (inactive) | -0.245 (inactive) | -0.342 (inactive) | 0.184 (inactive) | 0.421 (inactive) | 0.119 (inactive) | 0.407 | -0.0085 |
| COC(=O)[C@@]1(Cc2ccc(OC)cc2)[C@H]2c3cc(C(=O)N4CCCC4)n(Cc4ccc(O)c(OC)c4)c3C[C@H]2CN1C(=O)c1ccccc1 | -1.76 | 1.19 (inactive) | -0.431 (inactive) | 0.191 (inactive) | 0.591 (inactive) | 0.609 (inactive) | -0.446 (inactive) | -0.0429 (inactive) | -2.77 | 0.227 |
| CC(C)C(O)C1C=CC2C(=O)NC(=O)C2N1Nc1ccc(Cl)cc1Cl (stereo not given) | -1.29 | -9.69 (active) | -1.59 (inactive) | 0.0813 (inactive) | 0.751 (inactive) | 1.05 (inactive) | -0.456 (inactive) | -0.527 (inactive) | -1.93 | -0.02 |
| CCCc1cc2c(n1Cc1cc(F)cc(F)c1)C(C)C1CN(C(=O)c3ccccc3)C(C)(C(=O)OC)C21 (stereo not given) | -1.27 | 0.615 (inactive) | -1.65 (inactive) | 0.249 (inactive) | 0.992 (inactive) | 0.223 (inactive) | -0.522 (inactive) | -0.152 (inactive) | -1 | 0.0702 |
| O=C1C[C@@](C(=O)NC2CC2)(c2ccc([N+](=O)[O-])cc2)[C@@H](c2ccc(CO)cc2I)N1C1CCCCC1 | 0.0684 | -0.466 (inactive) | -0.191 (inactive) | -0.716 (inactive) | 0.512 (inactive) | -0.0222 (inactive) | 0.149 (inactive) | -0.528 (inactive) | -0.538 | 0.123 |
| CC(CO)N1C(=O)[C@@H]2C3C(=O)OCCC/C=C\[C@H]3OC23C=CCN(C(C)(C)C)C(=O)[C@@H]13 (stereo not given in full) | -0.181 | -0.382 (inactive) | -0.261 (inactive) | -4.03 (inactive) | 0.727 (inactive) | -0.0192 (inactive) | 0.855 (inactive) | 0.956 (inactive) | -0.178 | 0.801 |
| O=C1O[C@@H](c2ccccc2)[C@@H](c2ccccc2)N2[C@@H](c3ccccc3OCCO)[C@]3(C(=O)Nc4ccccc43)[C@@H](C(=O)Nc3nc4ccccc4s3)[C@H]12 | -0.699 | 0.583 (inactive) | -2.95 (inactive) | 0.905 (inactive) | 1.36 (inactive) | 1.11 (inactive) | -0.986 (inactive) | -1.25 (inactive) | -5.15 | 0.0975 |
| CCCCCN1CC=CC23O[C@@H]4/C=C\CCC(C)OC(=O)C4[C@H]2C(=O)N(C(C)CO)[C@@H]3C1=O (stereo not given in full) | 0.194 | 0.142 (inactive) | -0.139 (inactive) | 0.005 (inactive) | -0.0153 (inactive) | 0.449 (inactive) | 0.866 (inactive) | 0.657 (inactive) | 1.07 | -0.127 |
| C=CC[C@@]12N=C(c3ccc(OCCCO)cc3)O[C@@H]1c1ccccc1N(C)C2=O | -0.0241 | -0.926 (inactive) | -2.53 (inactive) | 0.579 (inactive) | 0.0684 (inactive) | 1.46 (inactive) | 0.817 (inactive) | 1.18 (inactive) | -0.912 | 0.368 |
| C=CCOC(=O)[C@@H]1[C@H]2C(=O)O[C@H](c3ccccc3)[C@H](c3ccccc3)N2[C@H](c2ccc(OCCOC(=O)[C@H]3C[C@H]4C(=O)N5CCC[C@H]5C(=O)N4[C@H]3c3ccc(O)cc3)cc2)[C@@]12C(=O)Nc1ccc(I)cc12 | -0.91 | 0.148 (inactive) | 0.119 (inactive) | 1.01 (inactive) | 3.16 (inactive) | 1.27 (inactive) | 0.0092 (inactive) | -0.743 (inactive) | -0.432 | -0.02 |
| COC(=O)C(CC#Cc1ccc2c(c1)[C@]1(C(=O)N2)[C@H](C(=O)Nc2nc3ccccc3s2)[C@H]2C(=O)O[C@H](c3ccccc3)[C@H](c3ccccc3)N2[C@@H]1c1ccc(O)cc1)C(=O)OC | 0.793 | -0.0312 (inactive) | 0.792 (inactive) | -0.72 (inactive) | 1.23 (inactive) | 0.698 (inactive) | -0.0857 (inactive) | -0.169 (inactive) | -2 | 0.208 |
| C=CCC(OC(C)=O)[C@@H]1[C@@H](N(Cc2ccc(-c3ccccc3)cc2)C(=O)c2cccc3ccccc23)c2cc(OCCCO)ccc2N1C(=O)c1ccc(-c2ccccc2)cc1 (stereo not given in full) | -0.398 | -0.467 (inactive) | 0.395 (inactive) | -0.0355 (inactive) | -0.0391 (inactive) | -0.768 (inactive) | 1.59 (inactive) | 0.734 (inactive) | 0.234 | -0.411 |
| CCOC(=O)C1=C[C@@H](C(C)(C)C)N(S(=O)(=O)c2ccc(C)cc2)[C@H]1c1ccc(F)cc1 | -0.457 | 2.32 (inactive) | -0.544 (inactive) | 0.412 (inactive) | -0.116 (inactive) | 1.78 (inactive) | -0.731 (inactive) | -0.791 (inactive) | -2.36 | -0.02 |
| COC(=O)[C@@]1(Cc2ccccc2)[C@H]2c3cc(C(=O)N(C)C)n(Cc4ccsc4Br)c3C[C@H]2CN1C(=O)c1ccccc1 | -1.77 | 1.92 (inactive) | -1.74 (inactive) | 0.486 (inactive) | 0.467 (inactive) | 1.24 (inactive) | 0.156 (inactive) | 0.0523 (inactive) | -3.12 | 0.0496 |
| N#Cc1ccc(NN2C(C(O)C(c3ccccc3)c3ccccc3)C=CC3C(=O)N(c4ccccc4)C(=O)C32)cc1 (stereo not given) | -0.554 | 0.551 (inactive) | -1.17 (inactive) | 0.0998 (inactive) | 0.35 (inactive) | 0.826 (inactive) | -0.135 (inactive) | 0.832 (inactive) | 0.0951 | 0.0849 |
